Most compounds without a hit are left out; they make up all but 7.9% or so of the library.
FMDV inh – blocks foot and mouth disease virus; AID 1159524; FMDV antiviral cell-based qHTS; actives 1.2% (n = 410,000); Potency, µM (titrated, usually from 57.9 µM), hits mostly inhibitors; calls by dose curve; tested in HEK293T cells; also: read-out not given here; nearly all actives have a fitted effect of over 45% in size
Marburg entry inh – inhibitors of Marburg virus binding or cell entry. Marburg virus pseudotyped entry inhibition, cell reporter. actives 1.8% (n = 300,000). Potency, µM (top dose mostly 37.8 µM), usual class: inhibitors; calls by dose curve; tested in HEK293 cells
HCMV antiviral – blocks human cytomegalovirus replication; HFF cells, HCMV-luciferase reporter, 72 h; hits give low values; activity change, negative = inhibition, % at 57.5 µM; actives 4.5% (n = 410,000); AID 1259415; in the data active = activity change below about -60%; inconclusive = no clear call, values can overlap the other calls; inactive = above about -39%
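Two-dose cell screen: HFF monolayers treated with compounds and infected with luciferase-expressing HCMV at 1 PFU/cell, 72 h at 37C, then lysed for luciferase measurement.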
HCV inhibitor – blocks hepatitis C virus; Huh7.5.1 HCVcc-Cre infection, luciferase reporter, 44 h; Potency, µM (top dose mostly 41.8 µM), most hits filed as inhibitors; actives 3.4% (n = 340,000); active = well fitted inhibition curve with a large enough effect; inconclusive = small, poorly fitted or top-dose-only effect, or another doubt; inactive = no such curve, though single readings can be large or run the other way
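Infectious HCVcc-Cre (~0.5 moi) was added to cells just after compound, with cells seeded 4 h earlier at 1,000 per well. Luciferase activity after 44 h culture reported infection; substrate was incubated 15 min at room temperature before reading.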
Lassa entry inh – inhibitors of Lassa virus binding or cell entry; Lassa virus pseudotype entry inhibition, cell reporter; Potency, µM (doses to about 37.9 µM), usual class: inhibitors; actives 1.2% (n = 300,000); calls by dose curve; tested in HEK293 cells; also: nearly all actives have a fitted effect of over 50% in size
A number is an active result; n = inactive; u = inconclusive; x = no result shown; + = active, no number; ! = repeats disagree; [ ] = remark or other dose.

SMILES | FMDV inh | Marburg entry inh | HCMV antiviral | HCV inhibitor | Lassa entry inh
CCOc1ccc(OC(=O)c2c(-c3ccccc3Cl)noc2C)cc1 | 40µM | x | n | x | n
Nc1nc2ccccc2n1C(=O)c1ccccc1 | n | x | n | n | x
O=c1c2ccccc2nc(N2CCCC2)n1-c1ccc(Cl)cc1 | n | n | -63 | u | n
COc1ccc(CCn2c(=N)c(C(=O)NC3CCCC3)cc3c(=O)n4ccccc4nc32)cc1OC | n | x | n | n | x
O=c1cnn(-c2ccc(Cl)cc2Cl)c(-c2ccccc2)c1 | n | n | n | u | u
O=C(/C=C/c1cccc2ccccc12)c1ccncc1 | 14µM | u | -83 | 16µM | u
COc1ccccc1NC(=O)CN1C(=O)C(c2ccc(F)cc2)=NC1(C)C | u | u | n | x | n
Cc1ccc2nc3c(cc(C(N)=S)c(=N)n3CCCOC(C)C)c(=O)n2c1 | n | n | n | 25µM | n
Cc1cc(OCC(=O)NCc2cccnc2)c2c3c(c(=O)oc2c1)CCCC3 | n | x | n | 10µM | x
NC(=O)c1nsc(C(=O)N(c2ccccc2)C(C(=O)NCc2ccc(F)cc2)c2ccco2)c1N (stereo not given) | n | u | u | u | u
COc1ccc(Nc2nc(N)c([N+](=O)[O-])c(NC3CCCCC3)n2)cc1 | u | u | u | 11µM | u
O=C(c1[nH]ncc1-c1cccc(Br)c1)C1CO1 (stereo not given) | 35µM | u | n | u | u
CC(C)NC(=O)CSc1nc(-c2cccs2)cc(-c2ccccc2)c1C#N | n | n | n | u | n
CN(Cc1ccc(-n2cccn2)cc1)C(=O)c1cnn2c1NC(c1ccco1)CC2C(F)(F)F (stereo not given) | 25µM | u | n | 11µM | u
CN(C)c1ncc(C2=C(Cl)C(=O)C(N3CCCC3)=C(Cl)C2=O)s1 | u | u | -64 | 7.9µM | u
Cc1cccc(NC(=O)CSc2ncc(-c3ccc(Br)cc3)[nH]2)c1 | n | u | n | x | n
COc1ccc(NC(=O)c2cnn(-c3ccc(C)cc3)c2-n2cccc2)cc1Cl | u | x | u | x | n
Cc1c(C(=O)N2CCCC2)sc2ncnc(NCCN(C)C)c12 | n | x | x | x | x
Cc1cccc(CSc2nc3c(cc2C#N)CN(C)CC3)c1 | n | n | n | 14.1µM | n
Fc1ccc(-c2noc3nc(Oc4ccccc4F)ccc23)cc1 | x | x | n | x | x
O=S(=O)(CCSc1ccc(C(F)(F)F)cn1)c1ccccc1 | n | x | -60 | n | x
CN(C)C(=O)c1ccc(=O)n(Cc2ccc(Cl)cc2Cl)c1 | n | n | x | n | n
COc1ccc(CC(=O)Oc2ccc(C#N)cc2)cc1 | n | x | n | n | x
N=C(N)S/C=C\C(=O)O | n | x | x | x | x
COc1cc(/C=C/C(=O)OCC(=O)N(C)Cc2ccccc2)ccc1O | n | x | n | n | x
SMILES | FMDV inh | Marburg entry inh | HCMV antiviral | HCV inhibitor | Lassa entry inh
Cc1cccc(-n2nc(C)c(C(=O)N3CCN(c4ccccc4)CC3)c2-n2cccc2)c1 | u | x | + | x | n
O=[N+]([O-])c1nc2ccccc2[nH]1 | n | u | n | n | n
CC(=O)OC(C)(C)/C=C/C(=O)[C@](C)(O)C1[C@H](O)C[C@@]2(C)C3CC=C4C(C=C(O[C@@H]5O[C@H](CO)[C@@H](O)[C@H](O)[C@H]5O)C(=O)C4(C)C)[C@]3(C)C(=O)C[C@]12C (stereo not given in full) | n | x | -86 | n[8.37 µM] | x
COc1cc(C(=O)NC2CCN(C)CC2)ccc1Nc1ncc2c(n1)N(Cc1ccccc1)CCC(=O)N2C | n | x | -76 | n[8.37 µM] | x
O=C(/C=C/c1cccc([N+](=O)[O-])c1)N1CCN(c2ccccn2)CC1 | n | x | n | n | x
CN1CCc2nc(SCc3ccccc3Br)c(C#N)cc2C1 | n | n | n | 7.94µM | n
COC(=O)c1cc(CNC(=O)c2ccccc2)cc(NC(=O)c2ccccc2OC)c1 | n | x | x | x | x
COc1ccc(Nc2nc(N)c([N+](=O)[O-])c(NCCO)n2)cc1 | n | u | n | n | n
CCCNC(=O)C1(C)CCN(C(=O)c2ccc(OC(F)F)cc2)C1 (stereo not given) | n | x | n | x | x
Cc1cc(NCc2ccccn2)n2ncc(-c3ccc(Cl)cc3)c2n1 | n | u | n | u | n
O=[N+]([O-])c1ccc(N/N=C/c2cccc(O)c2O)c(S(=O)(=O)N2CCOCC2)c1 | u | x | n | 2.8µM | x
CS(=O)(=O)c1ncc(Cl)c(C(=O)Nc2c(C(=O)Nc3ccccc3)oc3ccccc23)n1 | 28µM | n | n | x | n
CC(=O)NC1CCCc2c1cnn2-c1ccc(C(C)(C)C)cc1 (stereo not given) | n | n | n | 10µM | n
CCOc1ccc2nc3ccc4[nH]onc4c3c2c1 | x | n | u | 2.5µM | n
CCCS(=O)(=O)Nc1ccc(Nc2c3ccccc3nc3ccccc23)c(OC)c1 | n | u | -76 | u | 0.71µM
C[C@@H]1CC[C@H]2C(=O)O[C@@H](COc3ccc(C(C)(C)C)cc3)CN2[C@H]1c1ccc(Br)cc1 | x | u | x | x | n
CCS(=O)(=O)N1CC(=O)N(c2ccccc2C)C(C)(C(=O)NC2CCCCC2)C1 (stereo not given) | n | x | n | x | n
CCn1c(SCC(=O)Nc2ccccc2C)nc2nc3c(cc2c1=O)COC(C)(C)C3 | n | x | n | 10µM | x
Cn1c(/C=C/c2cccc([N+](=O)[O-])c2)nc2ccccc2c1=O | n | x | -61 | n | x
CCSc1nc2c(c(=O)[nH]c(=O)n2C)n1CC(O)COc1ccc(Cl)cc1 (stereo not given) | n | x | n | x | n
CC(C)c1ccc(NC2CCCN(C(=O)c3ccoc3)C2)cc1 (stereo not given) | n | x | n | u | x
Cc1ccc(S(=O)(=O)CCSc2ccc(C(F)(F)F)cn2)cc1 | n | x | n | n | x
Cc1ccc(Cl)cc1NC(=O)c1cnn2c1NC(c1ccco1)CC2C(F)(F)F (stereo not given) | u | u | u | 25µM | u
Cn1c(SCc2cccc(Br)c2)nc2ccccc2c1=O | u | x | n | 22µM | x
O=C1C(n2ccc3ccccc32)c2ccccc2N1Cc1ccc(Cl)nc1 (stereo not given) | x | x | n | x | x
SMILES | FMDV inh | Marburg entry inh | HCMV antiviral | HCV inhibitor | Lassa entry inh
COCCCn1c(=N)c(C(N)=S)cc2c(=O)n3cccc(C)c3nc21 | n | u | u | u | n
COc1nc2ccccc2c(=O)n1-c1ccc(Cl)cc1 | n | n | -61 | n | u
Cc1ccc(S(=O)(=O)c2cn(C)c3cc(N4CCN(C)CC4)c(F)cc3c2=O)c(C)c1 | n | x | n | 13µM | x
CCCCN1C(=O)C(CC(=O)NC2CCCCC2)CC(C(=O)N(C(C)C)C(C)C)=C1C (stereo not given) | n | x | n | x | x
Cn1nccc1C(=O)NC1CCCc2c1cnn2-c1ccc(C(C)(C)C)cc1 (stereo not given) | u | u | -61.2 | u | u
Cc1cc(-c2ccc(C)c(S(=O)(=O)N3CCN(c4ccc([N+](=O)[O-])cc4)CC3)c2)on1 | n | u | -73 | u | u
CCn1c(SCC(=O)Nc2ccc(OC)cc2)nc2nc3c(cc2c1=O)COC(C)(C)C3 | n | x | u | u | x
Cc1nn2c(NCc3ccccn3)cc(C(C)C)nc2c1-c1ccccc1 | n | x | -98 | 4µM | x
CCN(CC)S(=O)(=O)c1ccc2c(c1)c(=O)c(C(=O)NCc1ccccc1OC)cn2C | n | n | u | x | u

High-throughput results (PubChem)
